Results taken from PubChem BioAssay AID602429 (Sanford-Burnham Center for Chemical Genomics, 2012).
The whole screen tested about 360,000 compounds, of which about 1,200 (0.33%) were called active. This excerpt belongs to a sample that is enriched for actives. Unmarked numbers belong to inactive results. No stated cut-off is given here; in the data, active means inhibition above about 37%; inactive means the rest.

Target: Small ubiquitin-related modifier 1 (Homo sapiens) (UniProt P63165)
Assay: modulators of SUMO1 protein-protein interactions, primary screen, biochemical, uHTS (AID 602429)
Details: SUMO1 binding to a labelled peptide, TR-FRET, 1 h; at 20 µM; hits give high values

Small ubiquitin-related modifier 1 (Homo sapiens), sequence (P63165 whole entry, looked up): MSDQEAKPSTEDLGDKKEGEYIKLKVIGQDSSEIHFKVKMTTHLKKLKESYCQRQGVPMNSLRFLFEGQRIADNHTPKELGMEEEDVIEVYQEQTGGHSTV

| SMILES | inhibition |
| --- | --- |
| C=C(C)C1(CCCC)C(=O)NC(=S)NC1=O | 6.06% |
| C[C@H]1CN([C@@H](C)CO)C(=O)CCCn2nncc2CO[C@H]1CN(C)C(=O)Oc1cccc2ccccc12 | 0.0734% |
| COc1cccc(N2C(=O)NC(=O)/C(=C\c3ccc([N+](=O)[O-])s3)C2=O)c1 | 38.1% (active) |
| O=C1NC(=O)C(CCOc2ccccc2)(CCc2ccccc2)C(=O)N1 | -4.22% |
| CCCn1c(C(=O)c2ccccc2OC)nc2ccccc21 | -1.49% |
| COc1ccc(N2C(=O)/C(=C/c3ccco3)C(=O)NC2=S)cc1 | 88.7% (active) |
| CCCCCn1c(=O)c(C(=O)Nc2c(C)n(C)n(-c3ccccc3)c2=O)c(O)c2ccccc21 | 4.99% |
| CC(=O)N(C1=NCCCS1)c1ccccc1F | -2.29% |
| COC(=O)C1=C(c2cc3ccccc3s2)C[C@@H]2CC[C@H]1N2C(=O)NCc1cccc2ccccc12 | 5.43% |
| Cc1nn(Cc2ccccc2Cl)c(Cl)c1C(=O)OC(C(=O)NC(N)=O)C(C)C (stereo not given) | -1.52% |
